# Several values for one entry are separate records, joined by “and”; a condition that tells them apart may be missing. Equal values may be shown once. Screen size: about 16,000 compounds; about 4,000 (25%) were called active. Roughly 26% stayed inconclusive and do not appear here. Calls follow the shape of the dose curve; as a rule, active = well fitted curve in the direction sought with a large enough effect; inconclusive = small, poorly fitted or top-dose-only effect, or effect the other way; inactive = no such curve, though single readings can be large or run the other way. Only a sample is shown. A structure can be active in one record and inactive in another.
# Target: Cytochrome P450 2C9 (Homo sapiens) (UniProt P11712)
# Experiment: Cytochrome panel assay with activity outcomes
# Conditions: recombinant CYP, pro-luciferin dealkylation, luminescence, p450-cyp2c9; series mostly up to 57.1 µM; activity, negative = inhibition: at the top concentration
# % is scaled to controls: 0 for no effect and ±100 for the full control effect.
# Cytochrome P450 2C9 (Homo sapiens), sequence (P11712 whole entry, looked up): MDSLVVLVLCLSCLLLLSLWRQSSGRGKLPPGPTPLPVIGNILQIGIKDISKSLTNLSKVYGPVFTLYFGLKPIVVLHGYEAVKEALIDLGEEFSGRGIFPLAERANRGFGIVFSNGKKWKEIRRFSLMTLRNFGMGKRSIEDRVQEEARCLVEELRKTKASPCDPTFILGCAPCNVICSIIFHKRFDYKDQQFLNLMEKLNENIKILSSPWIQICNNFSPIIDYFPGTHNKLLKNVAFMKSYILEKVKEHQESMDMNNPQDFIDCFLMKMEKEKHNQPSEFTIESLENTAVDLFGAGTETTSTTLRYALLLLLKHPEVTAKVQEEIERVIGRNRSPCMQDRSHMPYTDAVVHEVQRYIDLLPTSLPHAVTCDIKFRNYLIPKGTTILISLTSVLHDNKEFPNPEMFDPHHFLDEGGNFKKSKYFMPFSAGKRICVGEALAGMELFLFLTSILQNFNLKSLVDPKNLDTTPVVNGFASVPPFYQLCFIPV
Compound,"activity, negative = inhibition",AC50
CCN1C[C@@]2(COC)CC[C@H](O)[C@@]34[C@@H]2C[C@@H]([C@@H]13)[C@]1(O)C[C@@H](OC)C2C[C@H]4[C@H]1[C@H]2OC(C)=O,-9.7% [at 25.6 µM] (inactive),
C[C@]12CC[C@H]3c4ccc(O)cc4CC[C@@H]3[C@H]1CC[C@@H]2OC(=O)CCc1ccccc1,-8.07% [at 11.4 µM] (inactive),
CC(=O)C1=C(O)[C@@H]2[C@@H]3c4c[nH]c5cccc(c45)C[C@@H]3C(C)(C)N2C1=O,,31.6 µM (active)
CC(C)C[C@H](NP(=O)(O)O[C@@H]1O[C@@H](C)[C@@H](O)[C@@H](O)[C@H]1O)C(=O)N[C@@H](Cc1c[nH]c2ccccc12)C(=O)O,6.69% (inactive),
C=C(C)[C@H]1CC[C@]2(C(=O)O)CC[C@]3(C)[C@@H](CC[C@H]4[C@@]5(C)CC[C@@H](O)C(C)(C)[C@@H]5CC[C@@]43C)[C@H]12,-9.3% [at 25.6 µM] (inactive),
Cc1nccc2c1[nH]c1ccccc12,inactive,
C=C1[C@@H]2C[C@@]3([C@H]1O)[C@H]1C[C@@H]4[C@@]5(C)CC[C@H](O)[C@]4([C@H]1N(CC)C5)[C@H]3C[C@H]2O,-10.8% [at 25.6 µM] (inactive),
C[C@@H](Cc1ccc(OCC(=O)O)cc1)NC[C@H](O)c1cccc(Cl)c1,,inactive and 6.31 µM (active)
COCOc1ccc(Br)cc1C(=O)/C=C\c1ccc2c(c1)OCO2,,2 µM (active)
Clc1ccc(C2=CCC[C@H]3CC[C@@H]2N3)cn1,24.7% (inactive),
O=C(CCN1CC2CCC(CC2)C1)c1cccs1,-7.86% [at 11.4 µM] (inactive),
COc1ccc2c3c1O[C@@H]1C(=O)CC[C@@]4(O)[C@@H](C2)N(CC2CC2)CC[C@]314,-7.27% (inactive),
O=P(O)(O)C(Cl)(Cl)P(=O)(O)O,-14.4% (inactive),
C[C@@H]1[C@@H](C)N1C[C@H](O)Cn1ccnc1[N+](=O)[O-] (stereo not given in full),21.8% [at 11.4 µM] (inactive),
CC[C@@H]1CN2CCc3cc(OC)c(OC)cc3[C@H]2C[C@@H]1C[C@H]1NCCc2cc(OC)c(OC)cc21,17.8% [at 25.6 µM] (inactive),
O=C1/C(=C\c2ccccc2)C[C@@]2(O)[C@H]3Cc4ccc(O)c5c4[C@@]2(CCN3CC2CC2)[C@@H]1O5,-16.5% (inactive),
CCOC(=O)c1c(NC(=O)C(c2ccccc2)c2ccccc2)sc2c1C1CCN2CC1,,1.58 µM (active)
Nc1ccc(CCN2CCN(c3cccc(C(F)(F)F)c3)CC2)cc1,-7.19% (inactive),
O=C(Oc1ccccc1)N1CCC2(CCN(Cc3ccncc3)CC2)CC1,,3.98 µM (active)
CCN1C[C@]2(C)CC[C@H](OC)[C@@]34[C@@H]2[C@H](OC(C)=O)[C@]2(OCO[C@@]25C[C@@H](OC)[C@@H]2C[C@@]3(O)[C@H]5[C@@H]2OC)[C@H]14,2.84% [at 25.6 µM] (inactive),
CCCN1CCO[C@@H]2c3cc(O)ccc3OC[C@@H]21,-20.6% (inactive),
COc1ccc(NC(=O)NC2CC3CCCC(C2)N3Cc2ccccc2)cc1 (stereo not given),-30.1% (inactive),
C[C@H](CC(C#N)(c1ccccc1)c1ccccc1)N1CCCCC1,6.88% [at 11.4 µM] (inactive),

Compound,"activity, negative = inhibition",AC50
CC1(C)CCC2=C(O1)c1ccccc1C(=O)C2=O,,31.6 µM (active)
O=C(C[C@H](c1ccccc1)c1c(O)c2ccccc2oc1=O)c1ccccc1,,0.631 µM (active)
O=c1cc(-c2ccc(O)cc2)oc2c([C@H]3O[C@@H](CO)[C@@H](O)[C@@H](O)[C@@H]3O)c(O)cc(O)c12,-15% [at 25.6 µM] (inactive),
Nc1ccc(S(=O)(=O)c2ccc(NCN3C(=O)NC(=O)C(=O)C3=O)cc2)cc1,7.48% [at 11.4 µM] (inactive),
C[C@H]1C(=O)O[C@@H]2CCN3CC=C(COC(=O)[C@@](C)(O)[C@@]1(C)O)[C@H]23,24.7% [at 25.6 µM] (inactive),
NC(N)=Nc1ccc2[nH]c3c(c2c1)C[C@]1(O)[C@@H]2Cc4ccc(O)c5c4[C@]1(CCN2CC1CC1)[C@@H]3O5,0.123% (inactive),
NS(=O)(=O)C[C-]1C=C[CH]([Sb-]([Cl])([Cl])([Cl])([Cl])[Cl])C=C1.c1ccncc1 (stereo not given),2.33% [at 11.4 µM] (inactive),
Nc1nnnn1CCO,-3.83% [at 11.4 µM] (inactive),
NC(=O)CN1C[C@@H](O)CC1=O,17.9% (inactive),
CO[C@H]1C=C2CCN(C)[C@@H]2[C@@H]2c3cc4c(cc3C(=O)O[C@H]21)OCO4,-11.2% [at 25.6 µM] (inactive),
COc1cc(OC)c(/C=C2/C(=O)Nc3ccccc32)c(OC)c1,,25.1 µM (active)
COc1cc2c(cc1O)C[C@@H]1c3c(cc(O)c(OC)c3-2)CCN1C,-4.78% [at 11.4 µM] (inactive),
C[C@@H](Cc1cccc(C(F)(F)F)c1)NCCCc1ccccc1,-1.99% (inactive),
O=c1[nH]c(=O)n([C@H]2C[C@H](O)[C@H](CO)O2)cc1/C=C\Br,2.05% (inactive),
C=Cn1ccnc1P(=S)(c1nccn1C=C)C1CCCCC1,,11.2 µM (active)
CCN1C[C@@]2(COC)[C@H]3[C@@H](OC)[C@H]4C1[C@@]3([C@H](OC)C[C@@H]2O)[C@H]1C[C@@]2(O)[C@@H](OC(=O)c3ccccc3)[C@@H]1[C@@]4(OC(C)=O)[C@H](O)[C@@H]2OC,5.31% [at 25.6 µM] (inactive),
O=C(Nc1ccccc1)N1CC[C@@]2(CCCN(C(=O)Oc3ccccc3)C2)C1,-20.1% (inactive),
CCCc1cc2c(n1Cc1cccc(Cl)c1)C(C)C1CN(C(=O)c3ccccc3)C(C)(C(=O)OC)C21 (stereo not given),,5.01 µM (active)
COc1cc(C(=O)OC2C[C@H]3CC[C@@H](C2)N3C)ccc1O (stereo not given in full),7.43% [at 25.6 µM] (inactive),
CC[C@@H]1[C@@H]2C[C@H]3[C@H]4N(C)c5ccccc5[C@@]45C[C@@H]([C@@H]2[C@@H]5O)N3[C@H]1O,-8.54% [at 25.6 µM] (inactive),
COc1cc2c3cc1Oc1cc(ccc1O)C[C@@H]1c4c(cc(OC)c(O)c4Oc4cccc(c4)C[C@H]3N(C)CC2)CC[N+]1(C)C,-0.825% [at 25.6 µM] (inactive),
O=C(Oc1ccccc1)N1CCC2(CC1)CN(Cc1ccncc1)C2,,3.16 µM (active)
COc1cc([C@H]2c3cc4c(cc3[C@@H](O)[C@@H]3COC(=O)[C@H]23)OCO4)cc(OC)c1OC,,1.26 µM (active)

Compound,"activity, negative = inhibition",AC50
CCN1C[C@]2(C)CC[C@@H](O)[C@]34[C@@H]5CC6[C@@H](OC)C[C@@](O)([C@H]5[C@@H]6O)[C@@H](C[C@@H]23)[C@H]14,8.37% (inactive),
O=C(Nc1ccc(F)cc1F)c1cccnc1Oc1cccc(C(F)(F)F)c1,4.09% (inactive),
N#Cc1ccc(CN2CCC3(CC2)CCN(C(=O)Oc2ccccc2)CC3)cc1,inactive,
CC(C)c1ccc2c(c1)c(SC(C)(C)C)c(CC(C)(C)C(=O)O)n2Cc1ccc(Cl)cc1,,6.31 µM (active)
N#Cc1ccc(CN2CC[C@@]3(CCCN(C(=O)Oc4ccccc4)C3)C2)cc1,-28.9% (inactive),
C[N+]1([O-])[C@@H]2CC(OC(=O)[C@@H](CO)c3ccccc3)C[C@@H]1[C@H]1O[C@H]12 (stereo not given in full),inactive,
CCCN(CCC)[C@@H]1CCc2c(OC)cccc2[C@@H]1C,-6.07% (inactive),
N[C@H](CCCP(=O)(O)O)C(=O)O,-3.94% (inactive),
O=c1c2ccccc2nc(N2CCCC2)n1-c1ccc(Cl)cc1,,14.1 µM (active)
CN(C)CC/C=C1\c2ccccc2Sc2ccc(Cl)cc21,7.34% [at 11.4 µM] (inactive),
C[C@H](N)c1cccc(Cl)c1Cl,-4.33% (inactive),
O=C(Nc1cccc(F)c1)N1CC2(CCN(C(=O)Oc3ccccc3)CC2)C1,-10.4% (inactive),
CC1=C(CC[C@H](C)CO)O[C@@H]2C[C@@H]3[C@H]4CC[C@H]5C[C@@H](O)CC[C@]5(C)[C@@H]4CC(=O)[C@@]3(C)[C@@H]12,-6.29% [at 11.4 µM] (inactive),
CC(=O)N1CC[N+](C)(C)CC1,3.49% (inactive),
CCn1cc(C(=O)O)c(=O)c2cc3c(cc21)OCO3,7.22% (inactive),
CC(=O)OC1=CC2=CC[C@H]3[C@H]4CCC(=O)[C@@]4(C)CC(=O)[C@]3(S)[C@]2(C)CC1,4.96% [at 11.4 µM] (inactive),
C=C[C@H]1CN2CC[C@@H]1C[C@H]2[C@@H](O)c1ccnc2ccccc12,inactive,
COc1cc(-c2ccc(=O)[nH]n2)ccc1OC(F)F,-1.03% [at 25.6 µM] (inactive),
C[C@@H]1CC[C@@H]2N(C1)C[C@H]1[C@@](O)([C@H](O)C[C@]3(O)[C@H]4CC[C@H]5[C@]6(O)O[C@]4(C[C@]13O)[C@@]5(C)CC[C@@H]6O)[C@@]2(C)O,-2.76% [at 11.4 µM] (inactive),
CN(C)CCC(=O)[C@@]1(O)CC[C@H]2[C@H]3CC=C4C[C@@H](O)CC[C@]4(C)[C@H]3CC[C@]21C,,2.51 µM (active)
c1ccc(CCN2CCOCC2)nc1,-0.553% [at 11.4 µM] (inactive),
COc1ccc(CNC(=O)/C=C\c2ccc3[nH]cc(CCN(C)C)c3c2)cc1,12.7% (inactive),
Cc1ccccc1-n1c(O)c(C=Nc2ccc(N(C)C)cc2)c(=O)[nH]c1=O,-24.5% (inactive),

Compound,"activity, negative = inhibition",AC50
O=C(OC1CCN(CCCl)CC1)C(c1ccccc1)c1ccccc1,-0.507% (inactive),
CN=C(NC#N)NCCSCc1nc[nH]c1C,-1.35% (inactive),
C[C@@H](N)Cn1ccc2cc(F)c(Cl)cc21,,3.98 µM (active)
NC[C@H](O)c1cc(O)c(O)cc1F,-14.1% (inactive),
CCCCn1c(O)c(C(CC)=Nc2ccc(OC)cc2OC)c(=O)[nH]c1=O,,14.1 µM (active)
O=C(Nc1ccccc1)N1CCC2(CC1)CCN(C(=O)Oc1ccccc1)CC2,-2.26% (inactive),
CC(C)N(CC[C@@](C(N)=O)(c1ccccc1)c1ccccn1)C(C)C,inactive,
C[C@@]12CC[C@@H]3c4ccc(O)cc4C[C@H](CCCCCCCCCS(=O)CCCC(F)(F)C(F)(F)F)[C@H]3[C@@H]1CC[C@@H]2O (stereo not given in full),-9.41% (inactive),
Cc1c2cc[n+](CCN3CCCCC3)cc2c(C)c2c1[nH]c1ccc(O)cc12,17.8% [at 11.4 µM] (inactive),
C[C@@H]1O[C@H](OC2[C@@H](O)[C@H](O)C(O)[C@H](O)[C@H]2O)[C@@H](N)C[C@@H]1N=C(N)C(=O)O (stereo not given in full),0.868% [at 11.4 µM] (inactive),
Cc1o[nH]c(=O)c1C[C@@H](N)C(=O)O,-14.3% (inactive),
S=P(C1CCCCC1)(C1CCCCC1)[C@H](c1cccnc1)N1CCCC1,-6.57% [at 11.4 µM] (inactive),
COC(=O)N1CCC2(CCCN(C)C2)CC1,5.87% (inactive),
CCn1cnc2c(Nc3cccc(Cl)c3)nc(N[C@@H]3CCCC[C@H]3N)nc21,-29.6% (inactive),
c1ccc(N2CCC3(CCNCC3)CC2)cc1,-10.6% (inactive),
Nc1nc(N)c(N=Nc2ccc([As](=O)(O)O)c(O)c2)c(N)n1,-7.93% [at 11.4 µM] (inactive),
CN(C)CCCNc1c2c(nc3ccc(Cl)cc13)CCCC2,6.4% [at 11.4 µM] (inactive),
c1ccc(N2CCCC3(CCNCC3)C2)cc1,-19.3% (inactive),
CCCCC/C=C\C/C=C\C/C=C\C/C=C\CCCC(=O)NCC(=O)O,-23.5% (inactive),
Oc1ccc2c3c1O[C@H]1c4c(c5ccccc5n4Cc4ccccc4)C[C@]4(O)[C@H](C2)N(CC2CC2)CC[C@@]314,-20.5% (inactive),
CC[n+]1c(/C=C/N(C)c2ccccc2)sc2ccc(Cl)cc21,-6.79% (inactive),
